According to PubChem BioAssay (EPA / NIEHS):
Calls of active or inactive are those of the source. Rule for the calls: active = hit-call score of the fitted dose curve at least 0.9, where 1 is the maximum; inactive = score below 0.9.

Read-out: Interleukin-8 (IL8), CXCL8 (gene 3576)
Experiment: BSK_MyoF_IL8: BioMAP Diversity Plus: MyoF Assay for Interleukin-8 (IL8) Biomarker Activity (AID 2284261)
Settings: primary human lung fibroblasts
How it was run: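 Human lung fibroblast (MyoF system) cultures dosed for 24 h, then IL-8 measured by ELISA. Response taken relative to DMSO; parallel SRB total-protein staining for cytotoxicity.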

SMILES	outcome	AC50
CCOC(C=C(C)CCC=C(C)C)OCC	inactive	
C[C@]12CC[C@H]3C(=CCc4cc(O)ccc43)[C@@H]1CCC2=O	inactive	
O=C(O)CCC(F)(F)C(F)(F)C(F)(F)F	inactive	
Cc1ccc(S(=O)(=O)C(I)I)cc1	inactive	
NC(=O)C(F)(F)C(F)(F)C(F)(F)C(F)(F)C(N)=O	inactive	
Cc1cnccn1	inactive	
O=C(c1ccccc1)c1ccc(O)cc1O	inactive	
NC(=O)C(F)(F)C(F)(F)C(F)(F)F	inactive	
O=C1C=CC(=O)N1c1ccc(Cc2ccc(N3C(=O)C=CC3=O)cc2)cc1	inactive	
O=C1c2c(O)ccc(Nc3ccc(CCO)cc3)c2C(=O)c2c([N+](=O)[O-])ccc(O)c21		1.65 µM (active)
CC1=CC2C3C=CC(C3)C2C1C (stereo not drawn)	inactive	
Cc1cc(O)c(C(C)(C)C)cc1C(C)(C)C		32.8 µM (active)
O=C=NCc1cccc(CN=C=O)c1	inactive	
